The campaign covered roughly 5,500 compounds. About 2,000 (36%) were called active. Roughly 18% stayed inconclusive and do not appear here. Cut-off read from the data, not from the text of the source: active = normalized growth mostly below about 0.91 (no sharp cut-off); inconclusive = no clear call, values can overlap the other calls; inactive = mostly above about 0.92. The list shows a part of the results.
Assay: chemical genetic growth profiling, strain panel (AID 1159580);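 note: tested at 20 µM; growth read once vehicle control cultures reached saturation at 30 °C; 1 = growth at the plate median or of vehicle wells; lower values mean less growth of the strain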
Details: S. cerevisiae deletion strains, growth OD
[1] = locus YAL021C, strain ccr4, hits give low values
[2] = locus YAL026C, strain drs2, hits give low values
[3] = locus YAL030W, strain snc1, hits give low values
[4] = locus YBL061C, strain skt5, hits give low values
[5] = locus YBR009C, strain hhf1, hits give low values
[6] = locus YBR023C, strain chs3, hits give low values
[7] = locus YBR171W, strain sec66, hits give low values
[8] = locus YBR231C, strain swc5, hits give low values
[9] = locus YBR279W, strain paf1, hits give low values
[10] = locus YCL011C, strain gbp2, hits give low values
[11] = locus YCL016C, strain dcc1, hits give low values
[12] = locus YCL061C, strain MRC1, hits give low values
[13] = locus YCL069W, strain vba3, hits give low values
[14] = locus YCR088W, strain abp1, hits give low values
[15] = locus YDL005C, strain med2, hits give low values
[16] = locus YDL040C, strain nat1, hits give low values
[17] = locus YDR001C, strain nth1, hits give low values
[18] = locus YDR069C, strain doa4, hits give low values
[19] = locus YDR137W, strain rgp1, hits give low values
[20] = locus YDR159W, strain sac3, hits give low values
[21] = locus YDR297W, strain sur2, hits give low values
[22] = locus YDR334W, strain swr1, hits give low values
[23] = locus YDR335W, strain msn5, hits give low values
[24] = locus YDR392W, strain spt3, hits give low values
[25] = locus YEL003W, strain gim4, hits give low values
[26] = locus YEL037C, strain rad23, hits give low values
[27] = locus YEL061C, strain CIN8 (second series), hits give low values
[28] = locus YER015W, strain faa2, hits give low values
[29] = locus YER016W, strain bim1, hits give low values
[30] = locus YER111C, strain swi4, hits give low values
[31] = locus YER155C, strain BEM2 (second series), hits give low values
[32] = locus YFR010W, strain ubp6, hits give low values
[33] = locus YGL167C, strain pmr1, hits give low values
[34] = locus YGL173C, strain kem1, hits give low values
[35] = locus YGL227W, strain vid30, hits give low values
[36] = locus YGL240W, strain doc1, hits give low values
[37] = locus YGL253W, strain hxk2, hits give low values
[38] = locus YHR013C, strain ard1, hits give low values
[39] = locus YHR027C, strain rpn1, hits give low values
[40] = locus YHR142W, strain chs7, hits give low values
[41] = locus YJL092W, strain hpr5, hits give low values
[42] = locus YJL095W, strain BCK1 (second series), hits give low values
[43] = locus YJL115W, strain asf1, hits give low values
[44] = locus YJL129C, strain trk1, hits give low values
[45] = locus YJL154C, strain vps35, hits give low values
[46] = locus YJL164C, strain tpk1, hits give low values
[47] = locus YJL166W, strain qcr8, hits give low values
[48] = locus YJL187C, strain SWE1, hits give low values
[49] = locus YKL160W, strain elf1, hits give low values
[50] = locus YKR026C, strain gcn3, hits give low values
[51] = locus YKR091W, strain srl3, hits give low values
[52] = locus YLL001W, strain dnm1, hits give low values
[53] = locus YLL026W, hits give low values
[54] = locus YLL041C, strain sdh2, hits give low values
[55] = locus YLR027C, strain aat2, hits give low values
[56] = locus YLR221C, strain rsa3, hits give low values
[57] = locus YLR258W, strain gsy2, hits give low values
[58] = locus YLR262C, strain YPT6 (second series), hits give low values
[59] = locus YLR320W, strain mms22, hits give low values
[60] = locus YLR342W, strain FKS1, hits give low values
[61] = locus YLR357W, strain rsc2, hits give low values
[62] = locus YLR370C, strain arc18, hits give low values
[63] = locus YLR384C, strain iki3, hits give low values
[64] = locus YML120C, strain ndi1, hits give low values
[65] = locus YMR058W, strain fet3, hits give low values
[66] = locus YMR125W, strain sto1, hits give low values
[67] = locus YMR129W, hits give low values
[68] = locus YMR205C, strain PFK2, hits give low values
[69] = locus YMR231W, strain pep5, hits give low values
[70] = locus YNL071W, strain lat1, hits give low values
[71] = locus YNL209W, strain ssb2, hits give low values
[72] = locus YNL248C, strain rpa49, hits give low values
[73] = locus YNL322C, strain KRE1 (second series), hits give low values
[74] = locus YNR049C, strain mso1, hits give low values
[75] = locus YOR001W, strain rrp6, hits give low values
[76] = locus YOR070C, strain gyp1, hits give low values
[77] = locus YOR080W, strain dia2, hits give low values
[78] = locus YOR083W, strain WHI5, hits give low values
[79] = locus YOR106W, strain vam3, hits give low values
[80] = locus YOR265W, strain rbl2, hits give low values
[81] = locus YOR270C, strain vph1, hits give low values
[82] = locus YOR290C, strain snf2, hits give low values
[83] = locus YPL051W, strain arl3, hits give low values
[84] = locus YPL078C, strain atp4, hits give low values
[85] = locus YPL106C, strain sse1, hits give low values
[86] = locus YPL240C, strain hsp82, hits give low values

Measured: normalized growth

C[C@]12C=CC(=O)C=C1CCC1C2[C@@H](O)C[C@@]2(C)C1CC[C@]2(O)C(=O)COP(=O)(O)O (some centres not stated)
inactive: [1] 1.01 | [2] 1 | [3] 1 | [4] 0.995 | [5] 1 | [6] 0.998 | [7] 0.995 | [8] 1.01 | [9] 1.01 | [10] 1 | [11] 0.995 | [12] 0.995 | [13] 1.01 | [14] 1.01 | [15] 1 | [16] 0.997 | [17] 1 | [18] 0.998 | [19] 1.02 | [20] 0.98 | locus YDR195W, strain ref2 0.954 | [21] 1 | [22] 1.01 | [23] 0.998 | [24] 0.96 | [25] 1.01 | [26] 1.04 | [27] 0.999 | [28] 0.999 | [29] 0.99 | [30] 0.998 | [31] 1.01 | [32] 1.01 | [33] 1 | [34] 1 | [35] 0.996 | [36] 0.996 | [37] 0.995 | [38] 1 | [39] 1 | locus YHR030C, strain SLT2, hits give low values 1.04 | locus YHR079C, strain IRE1, hits give low values 1.02 | [40] 0.999 | [41] 0.993 | [42] 0.994 | locus YJL095W, strain BCK1, hits give low values 0.977 | [43] 0.995 | [44] 1 | [45] 1.01 | [46] 0.995 | [47] 1.01 | [48] 1.01 | locus YJR066W, strain TOR1, hits give low values 0.973 | [49] 1 | [50] 0.984 | [51] 1 | [52] 1 | [53] 0.992 | [54] 1 | [55] 1.01 | locus YLR113W, strain HOG1, hits give low values 0.984 | [56] 1.01 | [57] 1 | [58] 1.01 | [59] 1 | [60] 0.989 | [61] 0.983 | [62] 1 | [63] 1 | [64] 1.01 | [65] 0.996 | [66] 0.98 | [67] 1.01 | [68] 0.992 | [69] 1 | [70] 1 | locus YNL183C, strain NPR1, hits give low values 0.973 | [71] 1 | [72] 1.02 | [73] 1 | [74] 1.01 | [75] 1.01 | [76] 0.994 | [77] 0.998 | [78] 1.01 | [79] 1.01 | locus YOR231W, strain MKK1, hits give low values 1.02 | [80] 0.995 | [81] 1.03 | [82] 1.02 | [83] 1.01 | [84] 1 | [85] 1.01 | [86] 0.996 | locus YPL256C, strain CLN2, hits give low values 0.997

OC1CC2CCCC(C1)N2Cc1ccccc1 (configuration not stated)
inactive: [1] 1.01 | [2] 0.993 | [3] 1 | [4] 0.932 | [5] 0.989 | [6] 1 | [7] 0.987 | [8] 0.988 | [9] 1 | [10] 1.01 | [11] 0.998 | [12] 0.997 | [13] 1 | [14] 1 | [15] 0.992 | [16] 0.998 | [17] 1 | [18] 0.989 | [19] 0.974 | [20] 0.963 | locus YDR195W, strain ref2 0.913 | [21] 0.998 | [22] 1.01 | [23] 1 | [24] 0.901 | [25] 1 | [26] 1 | [27] 1 | [28] 1 | [29] 0.986 | [30] 0.982 | [31] 0.989 | [32] 1 | [33] 0.99 | [34] 0.997 | [35] 0.986 | [36] 0.977 | [37] 0.989 | [38] 0.953 | [39] 1 | [40] 1.01 | [41] 1.02 | [42] 1 | [43] 1 | [44] 0.993 | [45] 1 | [46] 1 | [47] 0.998 | [48] 1 | [49] 1 | [50] 1 | [51] 0.999 | [52] 0.986 | [53] 0.988 | [54] 1 | [55] 1 | [56] 1 | [57] 0.986 | [58] 0.956 | [59] 0.99 | [60] 0.995 | [61] 0.959 | [62] 1.01 | [63] 0.996 | [64] 1.02 | [65] 1 | [66] 0.988 | [67] 0.994 | [68] 0.978 | [69] 1 | [70] 1.01 | [71] 1 | [72] 0.981 | [73] 1 | [74] 0.999 | [75] 1.01 | [76] 0.995 | [77] 0.998 | [78] 1.01 | [79] 1 | [80] 0.99 | [81] 0.99 | [82] 0.955 | [83] 1 | [84] 1 | [85] 0.98 | [86] 1
